The results in this text go back to ChEMBL document CHEMBL3988442, “University of Dundee, Small-Polar-MMV Screening Library” (2021).

For some assays here: Results with a measured potency or affinity are listed apart.

Common to all, as to design: scale not given: direction of the effect not stated beside the values
Assay [1] concerns the target Protein translocase subunit SecA (Escherichia coli (strain K12)) (UniProt P10408). The assay can be described thus: Assay to Identify E. coli SecA ATPase Inhibitors. It counts as functional. To be noted: 30 µM.
In assay [2] the target is T1, Ubiquitin-activating enzyme e1, putative (Leishmania donovani (strain BPK282A1)) (UniProt E9BSI1).
T1 sequence (whole entry): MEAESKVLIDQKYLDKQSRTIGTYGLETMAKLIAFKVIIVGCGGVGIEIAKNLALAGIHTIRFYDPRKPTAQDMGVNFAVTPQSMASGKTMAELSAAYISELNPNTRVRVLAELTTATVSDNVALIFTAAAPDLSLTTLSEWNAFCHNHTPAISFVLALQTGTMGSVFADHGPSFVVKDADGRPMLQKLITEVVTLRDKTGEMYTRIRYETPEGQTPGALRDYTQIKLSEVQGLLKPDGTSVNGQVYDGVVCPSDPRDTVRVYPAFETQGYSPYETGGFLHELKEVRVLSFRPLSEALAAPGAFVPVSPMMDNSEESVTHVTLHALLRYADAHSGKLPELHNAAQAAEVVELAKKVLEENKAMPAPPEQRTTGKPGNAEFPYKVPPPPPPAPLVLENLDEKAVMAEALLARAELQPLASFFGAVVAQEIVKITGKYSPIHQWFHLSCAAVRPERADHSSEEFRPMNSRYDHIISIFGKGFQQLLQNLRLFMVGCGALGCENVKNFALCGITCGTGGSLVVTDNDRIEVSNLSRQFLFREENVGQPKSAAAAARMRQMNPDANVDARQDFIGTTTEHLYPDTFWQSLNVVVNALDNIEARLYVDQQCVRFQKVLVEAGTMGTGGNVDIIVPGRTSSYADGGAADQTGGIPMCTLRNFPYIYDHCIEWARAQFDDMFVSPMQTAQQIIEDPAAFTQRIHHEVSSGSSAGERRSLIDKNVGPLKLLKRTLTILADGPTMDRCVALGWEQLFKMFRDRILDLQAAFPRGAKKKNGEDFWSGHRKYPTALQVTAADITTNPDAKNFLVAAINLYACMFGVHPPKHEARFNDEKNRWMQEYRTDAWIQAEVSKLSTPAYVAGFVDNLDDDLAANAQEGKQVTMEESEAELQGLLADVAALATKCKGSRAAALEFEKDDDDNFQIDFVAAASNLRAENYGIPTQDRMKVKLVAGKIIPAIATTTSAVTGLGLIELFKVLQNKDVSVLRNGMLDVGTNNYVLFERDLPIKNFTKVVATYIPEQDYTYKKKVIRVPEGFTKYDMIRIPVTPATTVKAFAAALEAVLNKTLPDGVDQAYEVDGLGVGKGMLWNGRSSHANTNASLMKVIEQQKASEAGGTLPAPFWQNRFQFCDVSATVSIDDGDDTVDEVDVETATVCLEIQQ
The assay can be described thus: Leishmania donovani Ubiquitin Activating Enzyme (LdE1). The assay is classed as functional. To be noted: 30 µM.

The target in assay [3] is AMP-activated protein kinase, AMPK (Homo sapiens) (UniProt P54646+O43741+P54619+Q9UGJ0+Q9Y478+Q13131+Q9UGI9). The assay can be described thus: AMP-dependent Kinase enzyme assay. An in vitro enzyme assay that detects ADP turnover that is directly proportional to AMPK activity. This uses naive AMPK that is activated during the assay with MK-8722. It counts as functional. The following applies: 30 µM.

Assay [4] deals with Sialic acid-binding Ig-like lectin 9 (Homo sapiens) (UniProt Q9Y336). The assay can be described thus: Hs-Siglec9 ALPHAscreen SOP 20170721. The following applies: 10 µM. (In general: Alpha assays give light when donor and acceptor beads are brought close together.)
The subject of assay [5] is Trypanosoma cruzi. The assay can be described thus: Trypanosoma cruzi phosphomannomutase and mannose-1-phosphate guanylyltransferase assay. It counts as functional. To be noted: 10 µM.
Assay [6] has as its target T2, Arginase-2, mitochondrial (Homo sapiens) (UniProt P78540).
T2 sequence (whole entry): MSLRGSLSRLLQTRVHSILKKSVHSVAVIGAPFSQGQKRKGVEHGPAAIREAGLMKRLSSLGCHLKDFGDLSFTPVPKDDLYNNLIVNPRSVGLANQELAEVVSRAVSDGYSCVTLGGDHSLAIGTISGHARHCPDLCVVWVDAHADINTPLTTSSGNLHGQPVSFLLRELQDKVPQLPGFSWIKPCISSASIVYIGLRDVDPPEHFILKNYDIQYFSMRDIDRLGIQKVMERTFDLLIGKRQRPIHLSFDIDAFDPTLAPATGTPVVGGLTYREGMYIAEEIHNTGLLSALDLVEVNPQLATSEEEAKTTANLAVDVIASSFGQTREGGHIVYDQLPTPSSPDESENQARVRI
The experiment in a line: in vitro enzyme assay to detect the production of urea directly proportional to the activity of Arginase II. Also: in the data most compounds retested in dose-response had high values. The assay is classed as functional. The following applies: 33.3 µM.

In assay [7] the target is T3, Proteasome subunit beta (Trypanosoma cruzi) (UniProt O96673).
T3 sequence (whole entry): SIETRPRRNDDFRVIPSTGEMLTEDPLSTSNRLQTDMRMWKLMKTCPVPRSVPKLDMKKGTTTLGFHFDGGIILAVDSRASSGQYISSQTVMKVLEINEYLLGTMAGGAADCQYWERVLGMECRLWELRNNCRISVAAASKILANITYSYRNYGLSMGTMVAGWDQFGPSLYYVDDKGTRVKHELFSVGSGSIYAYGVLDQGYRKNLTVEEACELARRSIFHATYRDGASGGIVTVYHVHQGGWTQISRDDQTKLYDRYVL
The assay can be described thus: Trypanosoma cruzi proteasome chymotrypsin-like activity (TcProtChymo) assay. Also: in the data most compounds retested in dose-response had high values. The assay is classed as functional. The following applies: 9.37 µM.

Assay [8] is filed under the species Homo sapiens. The assay can be described thus: To identify inhibition of the IFN signalling (Jak-Stat) pathway via expression of an eGFP reporter gene under the control of an IFN-stimulated response element (ISRE) containing MxA promoter. The following applies: 30 µM. The assay is classed as functional. A general note: In a reporter assay the amount or activity of a reporter protein is the signal.

The target of assay [9] is T4, Tyrosyl-tRNA synthetase, putative (Trypanosoma cruzi (strain CL Brener)) (UniProt Q4DSP6).
T4 sequence (whole entry): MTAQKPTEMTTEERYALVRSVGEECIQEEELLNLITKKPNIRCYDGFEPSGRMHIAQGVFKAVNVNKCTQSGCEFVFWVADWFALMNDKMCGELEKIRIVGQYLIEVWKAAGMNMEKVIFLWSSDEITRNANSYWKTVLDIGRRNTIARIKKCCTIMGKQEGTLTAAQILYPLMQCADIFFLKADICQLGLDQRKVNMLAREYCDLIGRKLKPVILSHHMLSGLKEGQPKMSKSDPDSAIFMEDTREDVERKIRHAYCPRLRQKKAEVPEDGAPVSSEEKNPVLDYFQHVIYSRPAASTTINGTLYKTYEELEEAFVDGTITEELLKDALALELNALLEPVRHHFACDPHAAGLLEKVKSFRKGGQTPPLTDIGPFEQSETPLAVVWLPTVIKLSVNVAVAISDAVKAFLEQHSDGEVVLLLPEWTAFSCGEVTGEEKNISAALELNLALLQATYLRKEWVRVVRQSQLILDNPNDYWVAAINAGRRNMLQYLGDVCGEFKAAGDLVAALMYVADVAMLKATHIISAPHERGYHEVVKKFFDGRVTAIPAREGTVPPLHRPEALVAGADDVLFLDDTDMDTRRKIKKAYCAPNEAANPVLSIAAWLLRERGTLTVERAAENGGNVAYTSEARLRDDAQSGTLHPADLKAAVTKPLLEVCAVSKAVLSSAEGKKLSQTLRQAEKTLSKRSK
The experiment in a line: Trypanosoma cruzi tyrosyl tRNA synthetase (TcYRS) _High Tyrosine SOP. Also: in the data most compounds retested in dose-response had high values. The assay is classed as functional. The following applies: 30 µM.

In assay [10] the target is T4, Tyrosyl-tRNA synthetase, putative (Trypanosoma cruzi (strain CL Brener)). The experiment in a line: Trypanosoma cruzi tyrosyl tRNA synthetase (TcYRS) SOP. It counts as functional. The following applies: 30 µM.
For assay [11], the target named is Chromo domain-containing protein 1 (Saccharomyces cerevisiae (strain ATCC 204508 / S288c) (Baker's yeast)) (UniProt P32657). The assay can be described thus: ScCHD-1 Enzyme Inhibition Assay. Also: in the data most compounds retested in dose-response had high values. The following applies: 30 µM. It counts as functional.
Chromo domain-containing protein 1 (Saccharomyces cerevisiae (strain ATCC 204508 / S288c) (Baker's yeast)), sequence (P32657 whole entry, the tested form may be a part): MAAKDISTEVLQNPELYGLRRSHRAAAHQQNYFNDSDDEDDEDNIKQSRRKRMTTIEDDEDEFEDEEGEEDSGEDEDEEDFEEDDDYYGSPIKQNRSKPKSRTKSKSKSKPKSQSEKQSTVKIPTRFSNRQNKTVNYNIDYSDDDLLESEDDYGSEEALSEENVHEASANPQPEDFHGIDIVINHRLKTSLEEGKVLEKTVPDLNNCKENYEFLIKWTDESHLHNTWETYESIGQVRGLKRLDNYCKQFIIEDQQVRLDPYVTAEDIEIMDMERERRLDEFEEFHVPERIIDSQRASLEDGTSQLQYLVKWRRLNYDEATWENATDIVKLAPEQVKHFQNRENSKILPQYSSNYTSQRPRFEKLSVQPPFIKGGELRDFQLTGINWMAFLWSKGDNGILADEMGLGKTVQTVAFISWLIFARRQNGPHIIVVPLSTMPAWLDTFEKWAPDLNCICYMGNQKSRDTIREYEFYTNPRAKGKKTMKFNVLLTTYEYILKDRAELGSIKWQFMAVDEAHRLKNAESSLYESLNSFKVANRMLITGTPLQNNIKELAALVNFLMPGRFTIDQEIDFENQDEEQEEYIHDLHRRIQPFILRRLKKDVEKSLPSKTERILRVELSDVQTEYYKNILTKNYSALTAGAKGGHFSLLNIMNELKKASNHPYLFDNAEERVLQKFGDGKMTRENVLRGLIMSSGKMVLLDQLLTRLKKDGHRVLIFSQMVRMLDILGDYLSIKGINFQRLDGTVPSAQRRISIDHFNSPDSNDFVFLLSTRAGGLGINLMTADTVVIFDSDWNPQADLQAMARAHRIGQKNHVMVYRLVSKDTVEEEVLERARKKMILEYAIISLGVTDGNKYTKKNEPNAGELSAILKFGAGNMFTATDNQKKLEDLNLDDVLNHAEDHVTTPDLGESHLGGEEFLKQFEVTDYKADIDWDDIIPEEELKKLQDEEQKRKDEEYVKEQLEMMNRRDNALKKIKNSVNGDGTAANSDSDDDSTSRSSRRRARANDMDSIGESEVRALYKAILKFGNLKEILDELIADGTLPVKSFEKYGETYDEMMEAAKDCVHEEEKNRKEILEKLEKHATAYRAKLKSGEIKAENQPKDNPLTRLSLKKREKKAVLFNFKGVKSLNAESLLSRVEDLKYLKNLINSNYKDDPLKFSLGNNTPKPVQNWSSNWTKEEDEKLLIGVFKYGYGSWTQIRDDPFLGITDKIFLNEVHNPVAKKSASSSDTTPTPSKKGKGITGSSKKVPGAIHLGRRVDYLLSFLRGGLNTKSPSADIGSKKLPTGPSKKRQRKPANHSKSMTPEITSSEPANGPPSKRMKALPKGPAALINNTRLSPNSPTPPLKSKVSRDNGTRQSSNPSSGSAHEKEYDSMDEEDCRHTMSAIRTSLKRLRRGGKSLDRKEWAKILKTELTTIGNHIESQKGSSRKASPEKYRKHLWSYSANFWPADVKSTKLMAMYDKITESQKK

Protein translocase subunit SecA (Escherichia coli (strain K12)), sequence (P10408 whole entry): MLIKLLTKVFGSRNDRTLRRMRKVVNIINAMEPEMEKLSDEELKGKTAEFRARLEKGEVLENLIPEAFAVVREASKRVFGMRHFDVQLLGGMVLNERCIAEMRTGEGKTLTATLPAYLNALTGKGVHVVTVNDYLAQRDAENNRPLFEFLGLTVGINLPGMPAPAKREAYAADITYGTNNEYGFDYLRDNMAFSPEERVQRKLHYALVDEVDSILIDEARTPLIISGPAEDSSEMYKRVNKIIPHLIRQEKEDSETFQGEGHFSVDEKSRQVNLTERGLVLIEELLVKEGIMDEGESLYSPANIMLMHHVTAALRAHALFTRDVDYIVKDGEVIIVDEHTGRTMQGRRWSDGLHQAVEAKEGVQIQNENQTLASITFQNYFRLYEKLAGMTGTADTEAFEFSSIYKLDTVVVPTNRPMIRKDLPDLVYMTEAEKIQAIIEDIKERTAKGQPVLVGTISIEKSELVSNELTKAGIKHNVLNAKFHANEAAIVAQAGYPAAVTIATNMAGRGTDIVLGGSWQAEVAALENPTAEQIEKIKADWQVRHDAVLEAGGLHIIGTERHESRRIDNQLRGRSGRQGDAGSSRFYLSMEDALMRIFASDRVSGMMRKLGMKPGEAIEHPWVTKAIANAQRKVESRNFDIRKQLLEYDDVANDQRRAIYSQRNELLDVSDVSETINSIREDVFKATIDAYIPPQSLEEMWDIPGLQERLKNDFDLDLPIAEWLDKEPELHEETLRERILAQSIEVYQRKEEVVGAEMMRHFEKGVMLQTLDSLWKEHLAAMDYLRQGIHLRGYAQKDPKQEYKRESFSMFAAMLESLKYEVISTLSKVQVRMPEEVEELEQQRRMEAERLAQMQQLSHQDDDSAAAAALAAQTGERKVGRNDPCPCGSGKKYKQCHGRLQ
Sialic acid-binding Ig-like lectin 9 (Homo sapiens), sequence (Q9Y336 whole entry): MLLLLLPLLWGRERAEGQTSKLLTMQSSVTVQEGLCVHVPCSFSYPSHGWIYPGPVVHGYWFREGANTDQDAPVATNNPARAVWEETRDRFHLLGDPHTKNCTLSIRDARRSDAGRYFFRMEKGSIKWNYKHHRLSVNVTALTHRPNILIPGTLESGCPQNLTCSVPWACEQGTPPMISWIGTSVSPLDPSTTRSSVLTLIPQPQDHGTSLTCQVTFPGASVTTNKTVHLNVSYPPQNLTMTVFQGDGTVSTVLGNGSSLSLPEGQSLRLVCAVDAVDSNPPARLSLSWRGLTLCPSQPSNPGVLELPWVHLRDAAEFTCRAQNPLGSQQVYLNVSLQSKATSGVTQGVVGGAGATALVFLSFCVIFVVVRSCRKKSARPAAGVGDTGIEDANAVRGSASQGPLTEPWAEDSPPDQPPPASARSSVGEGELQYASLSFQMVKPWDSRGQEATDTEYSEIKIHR

On to `CC(C)S(=O)(=O)NCC1CCCN(C(=O)c2ccc3c(c2)CCC3)C1` (stereo not given), for which the Percent Effect in [1] is -5.88%; in [2] it was 5.48%; in assay [3] it was 5.06%; in [4], -5.74%; in assay [5] it was 0.588%; in assay [6], -2.27%. Also, the Percent Effect in [7] is 7.28%; in assay [8], 16.7%; in assay [9], 1.07%; in [10], 7.5%; in assay [11] it was -5.72%.
`COCCN1CCC(NC(=O)C2(c3cc(C)cc(C)c3)CC2)CC1`: the Percent Effect in assay [1] was -5.08%; in [2], 0%; in assay [3], -4.53%; in [4] it was -1.6%; in assay [5] it was -1.59%; in [6] it was 0.719%. For the same compound, the Percent Effect in [7] is -1.95%; in assay [8] it was -10.6%; in assay [9] it was 1.48%; in assay [10], -1.24%; in assay [11], 6.15%.
Regarding `CCn1c(C(=O)N2CCN(C(=O)NC(C)C)CC2)cc2ccccc21`, the Percent Effect was -9.42% in assay [1]; 2.6% in assay [2]; 5.86% in [3]; -4.68% in assay [4]; -3.37% in [5]; 0.356% in [6]. Also, the Percent Effect in [7] was 6.93%; in assay [8], 14.7%; in [9], 0%; in [10], 0%; in assay [11], -7.12%.
With `CN(C)C(=O)N1C[C@@H]2COC[C@]2(CNS(C)(=O)=O)C1`, the Percent Effect in assay [1] was -1.78%; in assay [2], -2.7%; in assay [3], 5.5%; in assay [4] it was 5.41%; in [5] it was -1.27%; in [6], 2.87%. The Percent Effect in assay [7] is 16.8%; in assay [8] it was -0.0949%; in assay [9], 0%; in [10], -5.13%; in assay [11], 3.04%.
As for `COCC1CCN(C(=O)c2cccc(S(=O)(=O)NCC3(C)COC3)c2)C1` (stereo not given), the Percent Effect was -8.36% in assay [1]; 5.41% in assay [2]; 0.667% in assay [3]; 24.4% in assay [4]; 1.07% in assay [5]; 3.23% in assay [6]. In addition, the Percent Effect in assay [7] is 1.63%; in assay [8], 9.82%; in assay [9], 6.45%; in assay [10], 13.6%; in assay [11] it was -4.61%.
With `CC(=O)Nc1nc(C(=O)N2CCCC2Cn2cc(C)cn2)cs1` (stereo not given), the Percent Effect in [1] is -5.22%; in [2] it was 10.4%; in assay [3], 1.53%; in assay [4] it was 17.1%; in [5], -6.76%; in assay [6] it was 1.47%. Moreover, the Percent Effect in [7] is 14.5%; in [8], 26.6%; in [9] it was 2.86%; in assay [10], 9.41%; in assay [11] it was -19.2%.
`O=C(Cn1cc(C(=O)O)ccc1=O)Nc1ccc(Cl)cc1F`: the Percent Effect is -1.04% in assay [1]; 20% in assay [2]; -5.95% in assay [3]; 0.752% in assay [4]; 1.38% in assay [5]; -4.75% in [6]. Moreover, the Percent Effect in assay [7] was 10.7%; in assay [8] it was 9.59%; in assay [9] it was 7.41%; in assay [10] it was 10.3%; in assay [11], -12%.
Turning to `COc1cnc(N2CCC(Oc3ccccc3OC)(C(=O)O)CC2)nc1`, the Percent Effect was -5.13% in assay [1]; 11% in assay [2]; 0.422% in assay [3]; 4.04% in assay [4]; 0.595% in [5]; -2% in assay [6]. The Percent Effect in assay [7] is 8.99%; in assay [8] it was -4.79%; in [9], 5.21%; in assay [10] it was 8.64%; in assay [11], -4.67%.
Consider `CN(C)c1cc(CNC(=O)c2ccc(F)cc2F)ccn1`, for which the Percent Effect in [1] is -4.79%; in assay [2] it was 28.6%; in [3] it was -1.46%; in assay [4] it was 10.4%; in [5], 5.62%; in [6], -1.78%. The Percent Effect in assay [7] is 8.11%; in [8] it was 8.43%; in [9], 5.83%; in [10] it was 24.4%; in assay [11], -9.26%.
As to `O=C(c1cnoc1)N1CCC[C@]2(C[C@H](Oc3ncccc3F)CO2)C1`, the Percent Effect in [1] is -4.36%; in [2] it was -30.1%; in assay [3], -3.76%; in assay [4], 25%; in [5], 9.72%; in assay [6], -5.59%. The Percent Effect is 11.7% in [7]; 9.74% in [8]; 4.17% in [9]; 8.64% in assay [10]; -3.75% in [11].
